From PubChem BioAssay (NCATS)
Several values for one entry are separate records, joined by “and”; a condition that tells them apart may be missing. Equal entries are not always repeated. Records with an inconclusive call do not appear. Activity calls are given as the source filed them. Calls follow the shape of the dose curve; as a rule, active = well fitted curve in the direction sought with a large enough effect; inconclusive = small, poorly fitted or top-dose-only effect, or another doubt; inactive = no such curve, though single readings can be large; an effect the other way counts as inactive or inconclusive.

Experiments:
[1] = Cell Viability - N2a (AID 540); conditions: N2a mouse neuroblastoma cell viability; activity change, negative = cytotoxicity: at 92.2 µM (top of the series);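 also: cells exposed to compound for 40 h at 37 °C; plate controls were DMSO alone for no effect and tamoxifen control for full effect; nearly all actives have a fitted effect of over 45% in size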
Summary of the method: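 In this qHTS cytotoxicity screen, ATP-dependent luciferase luminescence reports viable N2a cells after a 40 hr compound exposure in complete culture medium. Potencies are AC50 values from standard Hill equation fits.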

[2] = Cell Viability - HUV-EC-C (AID 542); also: % is scaled to controls: 0 for no effect and ±100 for the full control effect; nearly all actives have a fitted effect of over 35% in size
Summary of the method: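 Concentration-dependent ATP loss in HUV-EC-C cells is the measure. Exposure lasts 40 hr at 37 °C; luminescence follows CellTiter-Glo addition, and Hill fits give AC50.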

[3] = Cell Viability - Renal Proximal Tubule (AID 545); conditions: renal proximal tubule cells viability, primary cells of rat origin; at 91.7 µM (top of the series); also: nearly all actives have a fitted effect of over 40% in size
Summary of the method: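 In this qHTS format, normal rat kidney-derived proximal tubule cells in complete culture medium receive compound titrations, then sit 40 hours at 37 °C before luciferase-based ATP quantitation; potency is reported as AC50 from concentration-response curves.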

[4] = Cellular Toxicity (caspase-3) Jurkat (AID 655); conditions: Jurkat caspase-3 activation, luminescence, DMSO = 0%, tamoxifen = 100%; at 92.2 µM (top of the series);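 also: cells exposed to compound for 16 h at 37 °C before reading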
Summary of the method: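 qHTS in human Jurkat T-cell leukemia line: 16 hr compound treatment at 37 °C, caspase-3/7 activity measured by Caspase-Glo luminescence. AC50 derived from Hill equation.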

[5] = Cellular Toxicity (caspase-3) SHSY5Y (AID 657);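 also: cells exposed to compound for 16 hours at 37 °C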
Summary of the method: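 Readout: caspase-cleaved peptide-aminoluciferin substrate driving luciferase light in SH-SY5Y neuroblastoma cells after 16 h treatment. Response normalized to DMSO and 10 uM staurosporine controls.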

[6] = Cellular Toxicity (caspase-3) SK-N-SH (AID 661);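 also: cells exposed to compound for 16 hours; 0% = DMSO basal and 100% = 10 µM staurosporine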
Summary of the method: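 Apoptosis readout in SK-N-SH neuroblastoma: Caspase-Glo 3/7 luminescence following 16 hr treatment in complete culture medium. Normalization used DMSO and 10 uM staurosporine controls.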

[7] = Cellular Toxicity (caspase-3) H-4-II-E (AID 663); conditions: Potency: caspase-3 activation;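 also: cells exposed to compound for 16 hr before readout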
Summary of the method: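 Caspase 3/7 activation measured by luminescent aminoluciferin substrate cleavage after 16 hr compound treatment of H-4-II-E cells in complete medium. Increase normalized between DMSO (basal) and 100 uM tamoxifen (100%); Hill-equation AC50 from concentration-response.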

[8] = Cellular Toxicity (caspase-3) N2a (AID 665);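 also: compound exposure lasted 16 h at 37 °C before readout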
Summary of the method: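 Concentration-response qHTS: compound-induced caspase-3/7 luminescence in N2a cells (16 h, 37 °C), relative to DMSO and 10 uM staurosporine controls; AC50 obtained using the standard Hill equation.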

[9] = Cell Viability - LYMP2-001 (AID 921);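 also: 0% = DMSO only and full inhibition = tetraoctylammonium bromide control wells; nearly all actives have a fitted effect of over 70% in size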
Summary of the method: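 A lymphoblastoid cell line of human origin was treated with library compounds across a concentration series for 24 hours, and viable cell number was estimated from ATP-driven luciferase light output. Hill modeling gave AC50.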

[10] = Cell Viability - LYMP1-002 - Assay at 16 hr (AID 948);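 also: 0% = DMSO alone and full effect = 92 µM tetraoctylammonium bromide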
Summary of the method: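 In this qHTS, lymphoblastoid LYMP1-002 cells (human) receive compounds for 16 hr at 37 C. Viability is taken from CellTiter-Glo ATP luminescence, and AC50 derives from standard Hill fits.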

[11] = Cell Viability - LYMP1-003 - Assay at 24 hr (AID 963);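 also: plate controls were DMSO only for no effect and tetraoctylammonium bromide positive control for full effect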
Summary of the method: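 The lymphoblastoid line was treated with titrated compounds for 24 hours, and viable cell number estimated from luciferase-based ATP luminescence.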

[12] = Cell Viability - LYMP2-003 (AID 965);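 also: cells exposed to compounds for 24 h before reading; 0% = DMSO only and full effect = 92 µM tetraoctylammonium bromide; nearly all actives have a fitted effect of over 50% in size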
Summary of the method: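 qHTS, human lymphoblastoid line, 2500 cells/well, complete medium. 24 h drug, 37 C. ATP-based luminescent readout; Hill-fit AC50.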

[13] = Cell Viability - LYMP2-005 (AID 967);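 also: plate controls were DMSO only for no effect and 92 µM tetraoctylammonium bromide control for full effect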
Summary of the method: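 Luciferase-based ATP quantitation served as the viability measure in human lymphoblastoid LYMP2-005 cells exposed to test compounds for 24 h at 37 C in complete culture medium. Potency (AC50) was obtained by fitting concentration-response curves with the Hill equation.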

[14] = Cell Viability - LYMP2-009 (AID 968);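 also: 0% = DMSO alone and the full-kill end = tetraoctylammonium bromide at 92 µM; nearly all actives have a fitted effect of over 55% in size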
[15] = Cell Viability - LYMP2-019 (AID 973);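 also: 0% = DMSO alone and full effect = 92 µM tetraoctylammonium bromide; nearly all actives have a fitted effect of over 55% in size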
Summary of the method: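 AC50 values come from Hill-equation modelling of qHTS concentration-response curves, where viability is measured as luciferase-based ATP luminescence in the lymphoblastoid line after 24 hr compound exposure in complete culture medium.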

[16] = Cell Viability - LYMP2-023 (AID 975);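 also: cellular ATP measured by luciferase luminescence as viability proxy; plate controls were DMSO only for no effect and 92 µM tetraoctylammonium bromide control for full effect; nearly all actives have a fitted effect of over 55% in size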
Summary of the method: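 In this qHTS, ATP-based luciferase luminescence (CellTiter-Glo) is quantified in human lymphoblastoid cells after 24 hr compound treatment at 37 C; tetraoctylammonium bromide serves as positive control. Concentration-response curves are Hill-fitted to give AC50.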

[17] = Cell Viability - LYMP2-025 (AID 976);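 also: plate controls were DMSO only for no effect and tetraoctylammonium bromide control for full effect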
Summary of the method: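 Luminescent ATP readout after 24 hr treatment of a human lymphoblastoid line (LYMP2-025, 2500 cells/well, 37 C). Reagent developed 30 min at room temperature; AC50 fitted with the Hill equation.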

[18] = Cell Viability - LYMP2-008 (AID 980); also: % is scaled to controls: 0 for no effect and ±100 for the full control effect; nearly all actives have a fitted effect of over 60% in size
Summary of the method: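 Measured: ATP-dependent luminescence, proportional to viable cell number, in human lymphoblastoid cells treated 24 hr with compound in complete culture medium. Values are AC50s from Hill-equation modelling of qHTS titrations.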

[19] = Cell Viability - LYMP2-014 (AID 983);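 also: plate controls were DMSO only for no effect and 92 µM tetraoctylammonium bromide for full effect; nearly all actives have a fitted effect of over 50% in size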
Summary of the method: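 Quantitative HTS in lymphoblastoid cells: 24 hr compound exposure, then CellTiter-Glo ATP luminescence. Positive control was tetraoctylammonium bromide, 6.4pM to 92 uM.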

[20] = Cell Viability - LYMP2-026 (AID 989); also: % is scaled to controls: 0 for no effect and ±100 for the full control effect; nearly all actives have a fitted effect of over 50% in size
Summary of the method: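 Acute toxicity screen in complete culture medium, with 24 hr compound exposure at 37 C. Viability read as cellular ATP via luciferase reaction, with tetraoctylammonium bromide (6.4pM to 92 uM) as positive control.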

CCO
inactive: activity change, negative = cytotoxicity [1] -0.0856% | outcome [2] | activity change, negative = cytotoxicity [3] -3.41% | caspase-3 activation [4] -0.073% | outcome [5] | outcome [6] | Potency [7] | outcome [8] | Potency [9] | Potency [10] | Potency [11] | Potency [12] | Potency [13] | Potency [14] | Potency [15] | Potency [16] | Potency [17] | Potency [18] | Potency [19] | Potency [20]

Cc1ccc(N)c([N+](=O)[O-])c1
inactive: activity change, negative = cytotoxicity [1] 2.46% | outcome [2] | activity change, negative = cytotoxicity [3] 4.17% | caspase-3 activation [4] -0.471% | outcome [5] | outcome [6] | Potency [7] | outcome [8] | Potency [9] | Potency [10] | Potency [11] | Potency [12] | Potency [13] | Potency [14] | Potency [15] | Potency [16] | Potency [17] | Potency [18] | Potency [19] | Potency [20]

COc1ccc2nc(N)sc2c1
inactive: activity change, negative = cytotoxicity [1] -0.684% | outcome [2] | activity change, negative = cytotoxicity [3] -14.7% | caspase-3 activation [4] -5.35% | outcome [5] | outcome [6] | Potency [7] | outcome [8] | Potency [9] | Potency [10] | Potency [11] | Potency [12] | Potency [13] | Potency [14] | Potency [15] | Potency [16] | Potency [17] | Potency [18] | Potency [19] | Potency [20]

CC1=CC(C)(C)Nc2ccccc21
inactive: activity change, negative = cytotoxicity [1] -24% and 1.94% | outcome [2] | activity change, negative = cytotoxicity [3] -6.6% and -0.974% | caspase-3 activation [4] -0.184% and 0.591% | outcome [5] | outcome [6] | Potency [7] | outcome [8] | Potency [9] | Potency [10] | Potency [11] | Potency [12] | Potency [13] | Potency [14] | Potency [15] | Potency [16] | Potency [17] | Potency [18] | Potency [19] | Potency [20]

CN(C)CCCCCCN(C)C
inactive: activity change, negative = cytotoxicity [1] 1.64% | outcome [2] | activity change, negative = cytotoxicity [3] -0.404% | caspase-3 activation [4] -2.92% | outcome [5] | outcome [6] | Potency [7] | outcome [8] | Potency [9] | Potency [10] | Potency [11] | Potency [12] | Potency [13] | Potency [14] | Potency [15] | Potency [16] | Potency [17] | Potency [18] | Potency [19] | Potency [20]

c1ccc2c(c1)[nH]c1ccccc12
inactive: activity change, negative = cytotoxicity [1] -16.4% | outcome [2] | activity change, negative = cytotoxicity [3] -10.3% | caspase-3 activation [4] 0.344% | outcome [5] | outcome [6] | Potency [7] | outcome [8] | Potency [9] | Potency [10] | Potency [11] | Potency [12] | Potency [13] | Potency [14] | Potency [15] | Potency [16] | Potency [17] | Potency [18] | Potency [19] | Potency [20]

S=C1NC=NC2N=CNC12 (configuration not stated)
inactive: outcome [2] | caspase-3 activation [4] 20.1% | outcome [5] | outcome [6] | Potency [7] | Potency [9] | Potency [13]

CC(C)=CCCC(C)CCO (configuration not stated)
inactive: activity change, negative = cytotoxicity [1] -9.36% | outcome [2] | activity change, negative = cytotoxicity [3] -2.53% | caspase-3 activation [4] 2.37% | outcome [5] | outcome [6] | Potency [7] | outcome [8] | Potency [9] | Potency [10] | Potency [11] | Potency [12] | Potency [13] | Potency [14] | Potency [15] | Potency [16] | Potency [17] | Potency [18] | Potency [19] | Potency [20]

CCCCCCCCCCCCCCC1CO1 (configuration not stated)
inactive: activity change, negative = cytotoxicity [1] 8.54% | outcome [2] | activity change, negative = cytotoxicity [3] -7.28% | caspase-3 activation [4] 0.846% | outcome [5] | outcome [6] | Potency [7] | outcome [8] | Potency [9] | Potency [10] | Potency [11] | Potency [12] | Potency [13] | Potency [14] | Potency [15] | Potency [16] | Potency [17] | Potency [18] | Potency [19] | Potency [20]

CCCCOCCO
inactive: activity change, negative = cytotoxicity [1] 6.13% and -1.59% | outcome [2] | activity change, negative = cytotoxicity [3] 5.22% and -6.35% | caspase-3 activation [4] 0.121% and 0.365% | outcome [5] | outcome [6] | Potency [7] | outcome [8] | Potency [9] | Potency [10] | Potency [11] | Potency [12] | Potency [13] | Potency [14] | Potency [15] | Potency [16] | Potency [17] | Potency [18] | Potency [19] | Potency [20]

COc1c2ccoc2cc2oc(=O)ccc12
inactive: activity change, negative = cytotoxicity [1] 0.867% | outcome [2] | activity change, negative = cytotoxicity [3] -16.3% | caspase-3 activation [4] -0.404% | outcome [5] | outcome [6] | Potency [7] | outcome [8] | Potency [9] | Potency [10] | Potency [11] | Potency [12] | Potency [13] | Potency [14] | Potency [15] | Potency [16] | Potency [17] | Potency [18] | Potency [19] | Potency [20]
